Experimental findings from PubChem BioAssay (NCI) are described below.

About 83,000 compounds went through this panel and 20% of them were active in at least one assay; those are over-represented in the sample as a whole.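 Treatment: one concentration, 48 hours, 96-well format. Scoring: percent growth, with anything below 10 considered active.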 Unmarked numbers belong to inactive results. Active and inactive are the calls of the source.

Among the test systems are NCI-H23 lung; NCI-H226 lung; NCI-H322M lung; HOP-62 NSCLC; NCI-H460 lung; HOP-92 NSCLC; NCI-H522 lung; A549/ATCC NSCLC; 786-0 renal; COLO 205 colon; DU-145 prostate; K-562 leukemia; MALME-3M melanoma; MDA-MB-231 breast; RXF 393 renal; SF-268 CNS; SF-295 CNS; SF-539 CNS; UACC-257 melanoma; M14 melanoma.
What all share (assay): NCI-60 one-dose screen, 48 h (100 = growth as untreated, 0 = no growth, -100 = all killed)
Common to all, as to conditions: 10 µM unless noted

Take `CCN(CC)CCOc1ccc2ccc(=O)oc2c1`: the growth in the assay with NCI-H23 lung was 106%; in the assay with NCI-H226 lung, 106%; in the assay with NCI-H322M lung, 88.2%; in the assay with HOP-62 NSCLC, 100%; in the assay on NCI-H460 lung it was 110%; in the assay with HOP-92 NSCLC, -15.1% (active). Further, the growth was 89.6% in the assay on NCI-H522 lung; 99.7% in the assay on A549/ATCC NSCLC; 101% with 786-0 renal; 102% in the assay on COLO 205 colon; 121% in the assay with DU-145 prostate; 2.68% (active) in the assay with K-562 leukemia. Also, the growth was 105% in the assay with MALME-3M melanoma; 99.5% in the assay on MDA-MB-231 breast; 103% in the assay on RXF 393 renal; 109% in the assay with SF-268 CNS; 94.3% with SF-295 CNS; 101% in the assay on SF-539 CNS. Moreover, the growth is 93% in the assay with UACC-257 melanoma and 94.8% in the assay with M14 melanoma.

In the case of `COc1cc(Cc2cc(-c3ccccc3)nn(Cc3ccccc3)c2=O)cc(OC)c1OC`, the growth in the assay on NCI-H23 lung is 37.4%; in the assay with NCI-H226 lung, 46.2%; in the assay with NCI-H322M lung, 78.5%; in the assay on HOP-62 NSCLC, 66.1%; in the assay on NCI-H460 lung, 37.3%; in the assay on HOP-92 NSCLC, 51.1%. Also, the growth was 28.4% in the assay on NCI-H522 lung; 19.9% with A549/ATCC NSCLC; 49.9% in the assay with 786-0 renal; 15.5% with COLO 205 colon; 77.7% with DU-145 prostate; 20.6% with K-562 leukemia. For the same compound, the growth in the assay with MALME-3M melanoma is 35.2%; in the assay with MDA-MB-231 breast, 50.1%; in the assay with RXF 393 renal it was 31.7%; in the assay with SF-268 CNS, 47.4%; with SF-295 CNS, 31.5%; in the assay with SF-539 CNS, 70%. Also, the growth in the assay on UACC-257 melanoma is 32%; with M14 melanoma, 44.1%.

Regarding `Cc1ccc(Cc2cnc(NC(=O)/C=C/c3ccc(C)o3)s2)cc1`, the growth with NCI-H23 lung is 56%; with NCI-H226 lung, 69.9%; in the assay on NCI-H322M lung, 48.1%; with HOP-62 NSCLC, 53.6%; in the assay with NCI-H460 lung, 12%; with HOP-92 NSCLC it was 59.5%. For the same compound, the growth in the assay on NCI-H522 lung is 19.3%; with A549/ATCC NSCLC it was 35.7%; in the assay with 786-0 renal, 42%; in the assay with COLO 205 colon it was 23.2%; in the assay on DU-145 prostate it was 33.9%; in the assay on K-562 leukemia, 18.6%. The growth in the assay on MALME-3M melanoma is 35.2%; in the assay on MDA-MB-231 breast, 67.9%; with RXF 393 renal, 41.6%; in the assay with SF-268 CNS, 52.9%; in the assay on SF-295 CNS, 23.6%; with SF-539 CNS, 23.6%. Moreover, the growth with UACC-257 melanoma was 62.5%; in the assay on M14 melanoma, 12.1%.

Turning to `C1CCC(N2CN3c4nonc4N4CN(C5CCCCC5)CN5c6nonc6N(C2)C3C45)CC1` (stereo not given), the growth was 98.4% with NCI-H23 lung; 96.4% with NCI-H226 lung; 95.6% in the assay on NCI-H322M lung; 97.2% in the assay on HOP-62 NSCLC; 99.4% in the assay on NCI-H460 lung; 82.1% with HOP-92 NSCLC. Also, the growth with NCI-H522 lung is 92.1%; in the assay on A549/ATCC NSCLC it was 92.4%; in the assay on 786-0 renal, 108%; in the assay with COLO 205 colon, 107%; with DU-145 prostate, 104%; in the assay with K-562 leukemia, 82.1%. Further, the growth in the assay with MALME-3M melanoma was 91.5%; in the assay with MDA-MB-231 breast, 106%; in the assay with RXF 393 renal it was 103%; in the assay on SF-268 CNS, 96.5%; in the assay on SF-295 CNS, 91.6%; in the assay on SF-539 CNS, 101%. The figures for the growth in the assay with UACC-257 melanoma and with M14 melanoma were 99.2% and 96%, respectively.

`O=C(Nc1nc(Cl)nc(Nc2ccc(N3CCOCC3=O)cc2)n1)c1ccc(Cl)s1`: the growth was 88.1% in the assay with NCI-H23 lung; 86.4% with NCI-H226 lung; 97.8% with NCI-H322M lung; 97.6% in the assay with HOP-62 NSCLC; 99.9% in the assay on NCI-H460 lung; 80.2% in the assay on HOP-92 NSCLC. For the same compound, the growth in the assay on NCI-H522 lung was 81.1%; in the assay on A549/ATCC NSCLC it was 77.3%; in the assay on 786-0 renal it was 108%; in the assay on COLO 205 colon it was 97.3%; in the assay with DU-145 prostate, 104%; with K-562 leukemia it was 64.2%. Moreover, the growth was 88.3% in the assay on MALME-3M melanoma; 88.3% in the assay on MDA-MB-231 breast; 91.3% in the assay on RXF 393 renal; 95.9% with SF-268 CNS; 92.7% with SF-295 CNS; 104% in the assay on SF-539 CNS. Moreover, the growth with UACC-257 melanoma is 72.2%; in the assay with M14 melanoma, 90.4%.

Regarding `COc1ccc(C(O)c2cc3c(N)c(C(=O)Nc4cccc5ccccc45)sc3nc2C)cc1` (stereo not given), the growth with NCI-H23 lung is 23.3%; in the assay with NCI-H226 lung, 18.6%; in the assay with NCI-H322M lung, 39.1%; with HOP-62 NSCLC, 25.6%; in the assay with NCI-H460 lung, -20.2% (active); in the assay on HOP-92 NSCLC, 51%. The growth in the assay with NCI-H522 lung is 0% (active); in the assay with A549/ATCC NSCLC, 11.6%; in the assay on 786-0 renal it was 16.2%; with COLO 205 colon, -34.3% (active); in the assay with DU-145 prostate it was 1.19% (active); in the assay with K-562 leukemia it was 12%. Moreover, the growth in the assay on MALME-3M melanoma was 27.7%; in the assay with MDA-MB-231 breast it was 13.6%; in the assay on RXF 393 renal it was 27%; in the assay with SF-268 CNS, 9.53% (active); in the assay with SF-295 CNS, 12.9%; in the assay on SF-539 CNS it was 4.62% (active). The growth in the assay with UACC-257 melanoma was 35.3%; in the assay with M14 melanoma, 15%.

With `Nc1ncnc2c1N=C(c1ccc(F)cc1)CC(c1cccc(Nc3ccnc4cc(Cl)ccc34)c1)N2` (stereo not given), the growth in the assay on NCI-H23 lung was 77.9%; with NCI-H226 lung, 91.5%; in the assay on NCI-H322M lung, 89.6%; with HOP-62 NSCLC, 73.5%; in the assay with NCI-H460 lung it was 81.3%; in the assay on HOP-92 NSCLC, 67.8%. In addition, the growth was 99.7% in the assay on NCI-H522 lung; 83.5% with A549/ATCC NSCLC; 61.9% in the assay on 786-0 renal; 49.8% in the assay with COLO 205 colon; 85.9% with DU-145 prostate; 26.7% with K-562 leukemia. Also, the growth in the assay with MALME-3M melanoma was 91.1%; in the assay with MDA-MB-231 breast, 75.2%; in the assay with RXF 393 renal it was 39.1%; in the assay with SF-268 CNS, 62%; with SF-295 CNS it was 72.1%; in the assay with SF-539 CNS, 80.6%. Moreover, the growth is 106% with UACC-257 melanoma and 72.1% in the assay on M14 melanoma.

As to `S=c1ccnc[nH]1`, the growth with NCI-H23 lung is 103%; with NCI-H226 lung it was 107%; in the assay with NCI-H322M lung it was 114%; in the assay with HOP-62 NSCLC, 109%; in the assay with NCI-H460 lung, 105%; in the assay on HOP-92 NSCLC, 76.2%. Further, the growth is 65.8% in the assay with NCI-H522 lung; 98.2% in the assay on A549/ATCC NSCLC; 89.7% in the assay with 786-0 renal; 102% in the assay with COLO 205 colon; 116% in the assay on DU-145 prostate; 113% with K-562 leukemia. Further, the growth was 123% in the assay on MALME-3M melanoma; 115% in the assay on MDA-MB-231 breast; 128% in the assay on RXF 393 renal; 113% in the assay on SF-268 CNS; 115% in the assay on SF-295 CNS; 100% with SF-539 CNS. Moreover, the figures for the growth in the assay on UACC-257 melanoma and in the assay with M14 melanoma were 105% and 96.6%, respectively.
